# Key:
# Assay in all cases: thermal shift delta Tm vs DMSO control; higher = stronger stabilization (binding)
# Settings in all cases: 12.5 µM; protein concentration 2 µM
# LOC_OS01G01410-cb001 = test system: LOC_OS01G01410-cb001
# Method in brief: (§1)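 Purified, E. coli-expressed rice kinase domain constructs were tested by differential scanning fluorimetry in 96-well plates: 19.5 μl of 2 μM kinase in 100 mM potassium phosphate pH 7.5, 150 mM NaCl, 10% glycerol, 5 × SYPRO Orange, plus compound in DMSO. Fluorescence was read from 25°C to 95°C at 0.05°C/s. Melting temperatures came from Boltzmann fits, and the shift is the triplicate mean relative to protein with DMSO alone.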
# LOC_OS01G02750-cb003 = test system: LOC_OS01G02750-cb003
# Method in brief: as §1
# LOC_OS01G10900-cb004 = test system: LOC_OS01G10900-cb004
# Method in brief: as §1
# LOC_OS01G13800-cb001 = test system: LOC_OS01G13800-cb001
# Method in brief: as §1
# LOC_OS01G14860-cb001 = test system: LOC_OS01G14860-cb001
# Method in brief: as §1
# LOC_OS01G21960-cb002 = test system: LOC_OS01G21960-cb002
# Method in brief: as §1
# LOC_OS01G39600-cb002 = test system: LOC_OS01G39600-cb002
# Method in brief: as §1
# LOC_OS01G48390-cb002 = test system: LOC_OS01G48390-cb002
# Method in brief: as §1
# LOC_OS01G51400-cb002 = test system: LOC_OS01G51400-cb002
# Method in brief: as §1
# LOC_OS01G52050-cb004 = test system: T1, LOC_OS01G52050-cb004
# T1 sequence (whole entry): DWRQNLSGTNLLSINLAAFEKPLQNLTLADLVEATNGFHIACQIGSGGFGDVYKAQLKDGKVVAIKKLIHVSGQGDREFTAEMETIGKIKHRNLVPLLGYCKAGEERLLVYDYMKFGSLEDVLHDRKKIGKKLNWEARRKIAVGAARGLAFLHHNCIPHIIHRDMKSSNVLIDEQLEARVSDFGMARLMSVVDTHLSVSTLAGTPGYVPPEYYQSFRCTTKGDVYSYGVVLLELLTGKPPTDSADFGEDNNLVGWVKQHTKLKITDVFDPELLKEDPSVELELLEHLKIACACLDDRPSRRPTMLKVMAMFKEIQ
# Method in brief: as §1
# LOC_OS01G57100-cb003 = test system: LOC_OS01G57100-cb003
# Method in brief: as §1
# LOC_OS01G60330-cb001 = test system: LOC_OS01G60330-cb001
# Method in brief: as §1
# LOC_OS01G60700-cb002 = test system: LOC_OS01G60700-cb002
# Method in brief: as §1
# LOC_OS01G63280-cb003 = test system: LOC_OS01G63280-cb003
# Method in brief: as §1
# LOC_OS01G67340-cb003 = test system: LOC_OS01G67340-cb003
# Method in brief: as §1
# LOC_OS01G70970-cb002 = test system: LOC_OS01G70970-cb002
# Method in brief: as §1
# LOC_OS02G07810-cb001 = test system: LOC_OS02G07810-cb001
# Method in brief: as §1
# LOC_OS02G08530-cb003 = test system: LOC_OS02G08530-cb003
# Method in brief: as §1
# LOC_OS02G14120-cb001 = test system: LOC_OS02G14120-cb001
# Method in brief: as §1
# LOC_OS02G17970-cb001 = test system: LOC_OS02G17970-cb001
# Method in brief: as §1
Compound,thermal shift delta Tm (LOC_OS01G01410-cb001) [°C],thermal shift delta Tm (LOC_OS01G02750-cb003) [°C],thermal shift delta Tm (LOC_OS01G10900-cb004) [°C],thermal shift delta Tm (LOC_OS01G13800-cb001) [°C],thermal shift delta Tm (LOC_OS01G14860-cb001) [°C],thermal shift delta Tm (LOC_OS01G21960-cb002) [°C],thermal shift delta Tm (LOC_OS01G39600-cb002) [°C],thermal shift delta Tm (LOC_OS01G48390-cb002) [°C],thermal shift delta Tm (LOC_OS01G51400-cb002) [°C],thermal shift delta Tm (LOC_OS01G52050-cb004) [°C],thermal shift delta Tm (LOC_OS01G57100-cb003) [°C],thermal shift delta Tm (LOC_OS01G60330-cb001) [°C],thermal shift delta Tm (LOC_OS01G60700-cb002) [°C],thermal shift delta Tm (LOC_OS01G63280-cb003) [°C],thermal shift delta Tm (LOC_OS01G67340-cb003) [°C],thermal shift delta Tm (LOC_OS01G70970-cb002) [°C],thermal shift delta Tm (LOC_OS02G07810-cb001) [°C],thermal shift delta Tm (LOC_OS02G08530-cb003) [°C],thermal shift delta Tm (LOC_OS02G14120-cb001) [°C],thermal shift delta Tm (LOC_OS02G17970-cb001) [°C]
"C=CC(=O)Nc1cccc(Nc2nc(Nc3ccc(N4CCN(C(C)=O)CC4)cc3OC)ncc2C(F)(F)F)c1 [Rociletinib (CO-1686, AVL-301)]",1.11,-0.18,-0.01,-0.38,0.68,0.5,-0.84,1.8,0.49,0.58,3.39,1.53,1.63,-0.27,0.52,1.38,1,5.28,1.71,0.49
O=C(Nc1ccccc1C(=O)NC1CCCCNC1=O)c1cc2ccccc2s1 (stereo not given),-0.16,1.09,0.05,0.44,0.04,0.32,-0.76,-0.09,0.19,-0.05,1.14,1.02,0.65,-0.03,0.41,0.19,0.51,0.19,0.18,0.88
CNC(=O)CN1CCC(Oc2cc3c(Nc4cccc(Cl)c4F)ncnc3cc2OC)CC1 [Sapitinib (AZD8931)],0.6,0.72,0.42,-0.22,0.2,0.31,0.43,0.44,-0.05,0.01,0.77,0.15,0.56,0.07,-0.27,-0.1,0.32,0.51,2.09,-0.13
Cc1ccccc1CN1C2=NCCN2C(=O)C2=C1CCN(Cc1ccccc1)C2 [TIC10 Analogue],0.06,2.43,0.31,-0.07,0.07,0.85,-3.24,0.44,0.5,-0.27,1.53,0.24,1.04,0.12,-0.3,0.36,0.85,1.02,-0.11,0.86
Cn1cc(-c2cnn3c(N)c(Br)c([C@@H]4CCCNC4)nc23)cn1,0.38,0.39,0.35,0.21,0.82,1.25,0.31,0.35,0.23,0.71,-0.78,1.36,0.1,0.91,0.29,0.3,2.88,0.14,3.6,-0.03
"CC(C)(O)CNc1ncc(-c2ccnc(Nc3ccncc3)n2)c(CC2CC2)n1 [VPS34 inhibitor 1 (Compound 19, PIK-III analogue)]",0.51,1.04,5.05,0.63,2.25,0.87,0.48,1.46,0.29,4.06,1.59,0.38,0.34,0.12,-0.02,0.5,-0.03,0.85,4.52,0.28
C[S+]([O-])c1ccc(-c2nc(-c3ccc(F)cc3)c(-c3ccncc3)[nH]2)cc1 (stereo not given),1.61,-0.29,0.57,0.79,2.49,1.22,0.18,0.4,-0.08,0.5,1.65,1.11,1.91,1.11,-0.03,0.63,1.46,1.44,1.3,0.84
N#CCNC(=O)c1ccc(-c2ccnc(Nc3ccc(N4CCOCC4)cc3)n2)cc1 [Momelotinib (CYT387)],2.55,0.08,1.02,0.1,5.59,2.72,2.38,0.91,0.13,3.27,1.85,6.73,1.01,0.32,1.56,0.41,0.78,1.72,9.13,0.53
Cc1ccc(Nc2cc(N[C@@H]3CCCC[C@@H]3N)nnc2C(N)=O)nc1C,1.14,1.56,0.34,0.15,4.3,1.71,0.06,0.5,0.36,4.19,2.34,1.23,1.25,0.77,0.39,2.01,0.12,2.54,5.04,1.48
CC(C)(C)c1cc(NC(=O)Nc2ccc(Oc3ccnc4[nH]c(=O)cnc34)cc2F)n(-c2ccccc2)n1,-0.24,1.82,0.63,0.95,6.67,0.63,0.19,0.23,0.46,0.84,1.77,1.69,1.38,10.7,0.45,0.73,0.8,1.22,4.49,2.69
COc1cc(Nc2ncc(F)c(Nc3ccc4c(n3)NC(=O)C(C)(C)O4)n2)cc(OC)c1OC,0.76,0.35,0.54,-0.84,5.04,3.95,4.95,0.28,0.41,7.74,4.83,4.41,0.57,0.28,0.45,2.5,0.41,4,12.4,0.45
CCN1C(=O)CNc2ncc(-c3ccc(-c4nc[nH]n4)nc3C)nc21,0.49,-0.88,1.31,0.86,1.11,0.62,-1.87,0.34,-0.29,-1.26,1.53,0.57,0.53,-0.65,-0.28,0.01,0.72,0.04,-0.7,0.77
Cc1cnc(NC(=O)Nc2cc(Br)c(C)cc2OC[C@@H]2CNCCO2)cn1,0.41,0.39,0.37,-0.12,0.81,0.58,0.24,1.82,0.02,2.33,0.95,0.18,0.72,0.14,0.03,0.38,0.19,2.28,0.85,0.19

# Source: the supplement of paper PMC9694430
